# Measurements from PubChem BioAssay (Tox21).
# Calls of active or inactive are those of the source. The call rests on the fitted dose curve; in most records, active means well fitted curve in the direction sought with a large enough effect in the repeat runs; inconclusive means weak or mixed curves; inactive means flat fitted curve, though single readings scatter.
# Test: qHTS assay to test for compound auto fluorescence at 590 nm (red) in HepG2 cell free culture (AID 720684)
# Settings: cell-free medium autofluorescence, red 540/590 nm; series mostly up to 46 µM
# Method in brief: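 Rose Bengal sodium served as the reference for red signal. Test compounds were dispensed into serum-containing MEM (10% FBS) without cells, and plates were read at 540/590 nm.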
row,SMILES,outcome
1,Cc1cc(CC(C)CC(C)(C)C)n(O)c(=O)c1 (centres undefined) (tested in a mixture with another compound),inactive
2,O=P(O)(O)CP(=O)(O)O,inactive
3,CC(=O)OCC(=O)[C@@]1(O)CC[C@H]2[C@@H]3C[C@H](C)C4=CC(=O)C=C[C@]4(C)[C@H]3[C@@H](O)C[C@@]21C,inactive
4,CCCOC(=O)c1ccccc1O,inactive
5,CCCCCCCCCCCCCCCCCCNC(=O)OC1CCN(C(=O)OC[C@H](COC(=O)N(Cc2cccc[n+]2CC)C(=O)c2ccccc2OC)OC)CC1,inactive
6,CC(Cc1ccc(O)c(O)c1)C(C)Cc1ccc(O)c(O)c1 (centres undefined),inactive
7,CCCCCCCC[N+](C)(C)CCCCCCCC,inactive
8,CC(CNC(=O)c1cccnc1)NC(=O)c1cccnc1 (centres undefined),inactive
9,O=C(O)COc1ccccc1/C=N/NC(=O)c1ccncc1,inactive
10,O=C(O)CCCC/C=C(\c1ccccc1)c1cccnc1,inactive
11,CCC1OC(=O)C[C@@H](O)[C@H](C)[C@@H](O[C@@H]2O[C@H](C)C[C@H](N(C)C)[C@H]2O)[C@@H](CC=O)C[C@@H](C)C(=O)/C=C/[C@]2(C)OC2C1C (some centres undefined),inactive
12,SC1CCCCC1,inactive
13,NC[C@H]1O[C@H](O[C@H]2[C@H](O)[C@@H](O[C@H]3O[C@H](CO)[C@@H](O)[C@H](N)[C@H]3O)[C@H](N)C[C@@H]2N)[C@H](N)C[C@@H]1O,inactive
14,NCC[C@H](O)C(=O)N[C@@H]1C[C@H](N)[C@@H](O[C@H]2O[C@H](CN)CC[C@H]2N)[C@H](O)[C@H]1O[C@H]1O[C@H](CO)[C@@H](O)[C@H](N)[C@H]1O,inactive
